The source of these data is PubChem BioAssay (Tox21).

Assay [1] is described as follows: qHTS assay to identify small molecule antagonists of the thyroid receptor (TR) signaling pathway - cell viability counter screen (AID 743064). Note: nearly all actives have a fitted effect of over 50% in size. In a few lines:
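GH3.TRE-Luc rat pituitary cells dosed after 4 hr plating, co-stimulated with T3 at 1 nM final, incubated 23.5 h at 37 C. Viability measured in the same wells by CellTiter-Fluor fluorescence after 30 min further at 37 C.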
On the technique in general: Quantitative high-throughput screening tests each substance at several concentrations.

A short description of assay [2]: qHTS assay to identify small molecule antagonists of the estrogen receptor alpha (ER-alpha) signaling pathway - cell viability counter screen (AID 743074; calls by dose curve;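 note: HEK293 cells carrying ER-alpha-UAS-bla reporter stimulated with 17beta-estradiol; nearly all actives have a fitted effect of over 45% in size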).
A short description of assay [3]: qHTS assay to identify small molecule antagonists of the estrogen receptor alpha (ER-alpha) signaling pathway using the BG1 cell line - cell viability counter screen (AID 743081).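 Note: compound given together with 17beta-estradiol as the ER stimulus; nearly all actives have a fitted effect of over 45% in size.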
The next assay addresses Aromatase (Homo sapiens) (UniProt P11511). As to the kind of experiment: qHTS assay to identify aromatase inhibitors (AID 743083). Note: nearly all actives have a fitted effect of over 55% in size.
Assay [4] can be described thus: qHTS assay to identify aromatase inhibitors - cell viability counter screen (AID 743084).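 Note: cells stimulated with testosterone during compound exposure; nearly all actives have a fitted effect of over 55% in size.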
A short description of assay [5]: qHTS assay to identify small molecule that activate the aryl hydrocarbon receptor (AhR) signaling pathway - cell viability counter screen (AID 743086). Note: nearly all actives have a fitted effect of over 45% in size. In outline:
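HepG2-AhR-luc (HG2L7.5c1) cells, 4000/well, treated 24 h at 37 C with compound; viability measured as CellTiter-Fluor fluorescence after 30 min in the same wells as the luciferase read.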

The target of assay [6] is Peroxisome proliferator-activated receptor gamma (Homo sapiens) (UniProt P37231). The assay can be described thus: qHTS assay to identify small molecule agonists of the peroxisome proliferator-activated receptor gamma (PPARg) signaling pathway (AID 743094; active = well fitted activation curve with a large enough effect in the signal ratio in the repeat runs, not every such curve was filed as active; the % refers to the signal ratio). In a few lines: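 Following 5 h plating at 37C, PPARg-bla HEK293H cells receive compound or DMSO for 17 h; fluorescence intensity is recorded after LiveBLAzer B/G loading for 1 h at room temperature.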

Assay [7] shares this target. The assay can be described thus: qHTS assay to identify small molecule antagonists of the peroxisome proliferator-activated receptor gamma (PPARg) signaling pathway (AID 743191; calls by dose curve; note: nearly all actives have a fitted effect of over 30% in size; note: potency is the fitted concentration of half-maximal effect). In outline: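 GeneBLAzer PPARg UAS-bla HEK293H cells, 5 h post-plating, exposed to compounds 17 h at 37C. LiveBLAzer B/G FRET substrate added for 1 h at room temperature; beta-lactamase reporter read by fluorescence intensity.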

Assay [8] in a line: qHTS assay to identify small molecule antagonists of the peroxisome proliferator-activated receptor gamma (PPARg) signaling pathway - cell viability counter screen (AID 743194). Note: nearly all actives have a fitted effect of over 55% in size. The note with it: Potency: co-treated with 50 nM rosiglitazone unless noted. In a few lines:
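Cytotoxicity counter screen in PPARg-bla HEK293H cells, same wells as reporter assay. Compounds plus 50 nM rosiglitazone (final) for 17 h at 37 C, then viability read by CellTiter-Glo luminescence.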

Assay [9] can be described thus: qHTS assay for small molecule agonists of the antioxidant response element (ARE) signaling pathway (AID 743202; active = well fitted activation curve with a large enough effect in the signal ratio in the repeat runs, not every such curve was filed as active; the % refers to the signal ratio; note: potency is the fitted concentration of half-maximal effect). In a few lines: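 Agonist mode reporter screen: HepG2 cells with ARE-controlled beta-lactamase are incubated with test compounds for 16 h at 37 C, and beta-lactamase activity is measured as fluorescence of cleaved B/G FRET substrate.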
Assay [10] in a line: qHTS assay for small molecule activators of the heat shock response signaling pathway - cell viability counter screen (AID 743209). Note: nearly all actives have a fitted effect of over 50% in size. In a few lines: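 Counter screen for cytotoxicity in HeLa HSE-bla reporter cells. Treatment was 5 h at 37 C; viability was detected by luminescent ATP assay (CellTiter-Glo) in the same wells as the beta-lactamase read.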
A short description of assay [11]: qHTS assay for small molecule activators of the heat shock response signaling pathway (AID 743210; active = well fitted activation curve with a large enough effect in the signal ratio in the repeat runs, with a control signal flat, not every such curve was filed as active; the % refers to the signal ratio;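 note: HeLa cells with beta-lactamase reporter driven by heat shock elements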). In a few lines: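 Quantitative high-throughput format using an engineered HeLa line in which heat shock response elements drive beta-lactamase; after 5 h with compound, cells received a B/G FRET substrate and fluorescence was read.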
Assay [12] is described as follows: qHTS assay to identify small molecule antagonists of the thyroid receptor (TR) signaling pathway (AID 743065). Note: nearly all actives have a fitted effect of over 55% in size. Note: potency is the fitted concentration of half-maximal effect. In outline: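 GH3.TRE-Luc rat pituitary cells (two TREs driving luciferase) were dosed with compound, then stimulated with 1 nM T3 (final) for 23.5 h at 37 C. ONE-Glo luminescence was the read-out, with CellTiter-Fluor fluorescence as the cytotoxicity counter-screen.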

In assay [13] the test system is thyroid hormone receptor (rat, GH3 cells). The assay can be described thus: qHTS assay to identify small molecule agonists of the thyroid receptor (TR) signaling pathway (AID 743066; calls by dose curve).
The target of assay [14] is Estrogen receptor (Homo sapiens) (UniProt P03372). The assay can be described thus: qHTS assay to identify small molecule antagonists of the estrogen receptor alpha (ER-alpha) signaling pathway (AID 743069; active = well fitted curve in the direction sought with a large enough effect in the signal ratio in the repeat runs, not every such curve was filed as active; the % refers to the signal ratio). In outline: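 Reporter cells (ER-alpha-bla, HEK293 background) are conditioned overnight in stripped-serum medium (2% charcoal-stripped FBS). Compound and 17beta-estradiol exposure runs 18 hr at 37C, 5% CO2.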

Assay [15] has the same target. As to the kind of experiment: qHTS assay to identify small molecule agonists of the estrogen receptor alpha (ER-alpha) signaling pathway (AID 743075; calls by dose curve;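 note: HEK293 GripTite cells with ER-alpha and UAS-driven beta-lactamase reporter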).
The target is the same in assay [16]. As to the kind of experiment: qHTS assay to identify small molecule agonists of the estrogen receptor alpha (ER-alpha) signaling pathway using the BG1 cell line (AID 743079). Note: nearly all actives have a fitted effect of over 20% in size. Note: potency is the fitted concentration of half-maximal effect. The following applies: BG1Luc4E2 cells, ERE-luciferase agonist, 22 h; activation: at 70.3 µM (top of the series).
A short description of assay [17]: qHTS assay to identify small molecule antagonists of the estrogen receptor alpha (ER-alpha) signaling pathway using the BG1 cell line (AID 743080; calls by dose curve;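 note: BG1 cells stimulated with 17beta-estradiol alongside compound; nearly all actives have a fitted effect of over 25% in size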). In outline: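 Quantitative HTS on the Tox21 10K library: BG1 cells with endogenous ER-alpha and ERE-luciferase reporter, 17beta-estradiol stimulation, 21.5 h compound exposure, luminescence endpoint with parallel fluorescence cytotoxicity counter-read.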

Assay [18] has as its target Aryl hydrocarbon receptor (Homo sapiens) (UniProt P35869). The assay can be described thus: qHTS assay to identify small molecule that activate the aryl hydrocarbon receptor (AhR) signaling pathway (AID 743085).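 For activation: HG2L7.5c1 human HepG2 liver cells with stably integrated DRE-driven firefly reporter.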 Note: nearly all actives have a fitted effect of over 15% in size. Note: potency is the fitted concentration of half-maximal effect. In a few lines: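 HepG2 cells stably carrying a 20-DRE firefly luciferase reporter (HG2L7.5c1) treated with compound for 24 hr at 37C. Luciferase read by ONE-Glo luminescence, with CellTiter-Fluor viability read first.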

Assay [19] is described as follows: qHTS assay for small molecule agonists of the antioxidant response element (ARE) signaling pathway - cell viability counter screen (AID 743203; calls by dose curve; note: nearly all actives have a fitted effect of over 55% in size). In outline: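 Compounds in DMSO were pinned onto ARE-bla HepG2 cells plated 5 hrs earlier at 2,000 cells/well. Sixteen hours later at 37C/5% CO2, CellTiter-Glo was added and luminescence measured after 30 min at room temperature.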

Inconclusive results are not listed. Calls of active or inactive are those of the source. Unless noted, calls come from the whole dose curve; as a rule, active = well fitted curve in the direction sought with a large enough effect in the repeat runs; inconclusive = weak or mixed curves; inactive = no such curve, though single readings can be large; an effect the other way counts as inactive or inconclusive.

Estrogen receptor (Homo sapiens), sequence (P03372 whole entry, looked up): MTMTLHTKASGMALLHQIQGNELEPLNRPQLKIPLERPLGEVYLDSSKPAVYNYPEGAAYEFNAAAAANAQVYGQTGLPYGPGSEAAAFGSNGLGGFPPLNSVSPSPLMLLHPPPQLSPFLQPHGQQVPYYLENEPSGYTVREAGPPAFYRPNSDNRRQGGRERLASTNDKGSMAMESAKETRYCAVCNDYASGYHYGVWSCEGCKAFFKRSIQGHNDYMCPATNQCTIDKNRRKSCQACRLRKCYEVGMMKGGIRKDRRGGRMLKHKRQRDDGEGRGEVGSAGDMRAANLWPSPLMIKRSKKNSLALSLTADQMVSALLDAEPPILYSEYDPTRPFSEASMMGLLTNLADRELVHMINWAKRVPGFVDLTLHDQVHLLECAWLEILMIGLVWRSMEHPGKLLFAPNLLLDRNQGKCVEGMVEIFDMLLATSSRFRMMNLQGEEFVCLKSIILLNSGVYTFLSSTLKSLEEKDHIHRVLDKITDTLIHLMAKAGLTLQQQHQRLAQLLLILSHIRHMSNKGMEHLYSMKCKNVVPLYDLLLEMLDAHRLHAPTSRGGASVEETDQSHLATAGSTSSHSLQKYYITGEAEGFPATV
Aromatase (Homo sapiens), sequence (P11511 whole entry, looked up): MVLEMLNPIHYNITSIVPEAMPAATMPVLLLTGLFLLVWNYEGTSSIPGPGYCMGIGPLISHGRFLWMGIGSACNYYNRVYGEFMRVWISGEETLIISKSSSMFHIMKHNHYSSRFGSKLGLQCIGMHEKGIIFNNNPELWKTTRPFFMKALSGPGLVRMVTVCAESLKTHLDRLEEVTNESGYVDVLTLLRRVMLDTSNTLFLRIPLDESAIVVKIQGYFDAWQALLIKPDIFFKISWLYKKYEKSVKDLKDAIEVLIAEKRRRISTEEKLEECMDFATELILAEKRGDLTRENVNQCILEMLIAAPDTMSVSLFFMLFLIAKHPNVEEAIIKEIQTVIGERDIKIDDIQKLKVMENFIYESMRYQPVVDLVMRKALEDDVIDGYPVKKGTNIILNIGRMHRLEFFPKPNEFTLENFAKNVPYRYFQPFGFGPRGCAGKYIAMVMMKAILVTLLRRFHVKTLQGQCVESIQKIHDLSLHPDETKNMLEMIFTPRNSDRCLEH
Aryl hydrocarbon receptor (Homo sapiens), sequence (P35869 whole entry, looked up): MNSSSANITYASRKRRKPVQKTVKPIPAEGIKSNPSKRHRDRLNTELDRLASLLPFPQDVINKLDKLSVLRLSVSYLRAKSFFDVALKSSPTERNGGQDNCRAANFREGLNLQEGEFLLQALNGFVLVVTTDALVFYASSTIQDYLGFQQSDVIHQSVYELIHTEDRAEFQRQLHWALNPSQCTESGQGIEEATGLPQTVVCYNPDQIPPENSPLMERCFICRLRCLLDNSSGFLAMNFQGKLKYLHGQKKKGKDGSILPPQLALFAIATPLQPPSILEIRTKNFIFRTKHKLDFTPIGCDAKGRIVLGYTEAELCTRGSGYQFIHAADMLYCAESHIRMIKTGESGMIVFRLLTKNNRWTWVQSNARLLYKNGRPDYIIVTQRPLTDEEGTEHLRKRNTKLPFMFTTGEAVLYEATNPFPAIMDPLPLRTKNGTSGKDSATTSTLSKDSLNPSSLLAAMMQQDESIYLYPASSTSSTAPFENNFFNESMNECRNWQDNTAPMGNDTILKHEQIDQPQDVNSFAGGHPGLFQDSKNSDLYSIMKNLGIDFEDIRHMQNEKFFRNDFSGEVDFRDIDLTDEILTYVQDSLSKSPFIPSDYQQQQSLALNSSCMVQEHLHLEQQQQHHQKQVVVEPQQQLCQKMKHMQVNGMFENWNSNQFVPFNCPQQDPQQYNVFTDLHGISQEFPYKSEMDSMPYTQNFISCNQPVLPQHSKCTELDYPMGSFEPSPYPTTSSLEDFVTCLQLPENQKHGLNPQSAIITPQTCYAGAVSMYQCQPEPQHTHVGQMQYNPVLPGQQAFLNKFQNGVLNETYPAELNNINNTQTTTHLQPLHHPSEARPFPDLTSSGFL
Peroxisome proliferator-activated receptor gamma (Homo sapiens), sequence (P37231 whole entry, looked up): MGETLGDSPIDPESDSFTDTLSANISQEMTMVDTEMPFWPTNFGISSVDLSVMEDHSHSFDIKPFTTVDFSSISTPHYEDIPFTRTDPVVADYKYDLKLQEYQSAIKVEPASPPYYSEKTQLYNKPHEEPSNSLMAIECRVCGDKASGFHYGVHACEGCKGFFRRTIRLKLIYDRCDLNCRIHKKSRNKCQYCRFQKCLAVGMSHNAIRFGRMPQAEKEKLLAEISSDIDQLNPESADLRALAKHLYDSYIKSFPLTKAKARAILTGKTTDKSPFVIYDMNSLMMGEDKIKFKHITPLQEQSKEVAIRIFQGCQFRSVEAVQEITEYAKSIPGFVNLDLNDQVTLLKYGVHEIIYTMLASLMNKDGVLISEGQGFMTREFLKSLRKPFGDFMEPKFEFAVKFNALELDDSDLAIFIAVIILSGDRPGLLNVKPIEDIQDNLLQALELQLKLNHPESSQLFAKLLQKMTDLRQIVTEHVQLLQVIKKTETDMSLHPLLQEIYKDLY

Consider `[O-][Cl+3]([O-])([O-])O`, for which the Potency result (in assay [1]; in [2]; in assay [3]; in the assay with Aromatase (Homo sapiens); in assay [4]; in [5]) was “inactive” throughout. Also, the Potency result in [6], in assay [7], in assay [8], in assay [9], in [10] and in [11] was “inactive” each time.
Take `CCC(C)c1cccc(C(C)CC)c1O` (stereo not given): the Potency in assay [12] is 61.1 µM (active). Besides, the Potency entry in assay [13], in assay [14], in assay [2], in assay [15], in assay [16] and in [17] was “inactive” throughout. In addition, the Potency result in [3], in assay [18], in assay [5], in [7] and in assay [19] was “inactive” throughout.
Consider `O=C(Cl)c1ccccc1F`, for which the Potency result in [12], in assay [13], in [14], in assay [2], in [15] and in [16] was “inactive” each time. The Potency entry (in [17]; in assay [3]; in the assay with Aromatase (Homo sapiens); in [4]; in assay [18]; in assay [5]) was “inactive” in each case. Moreover, the Potency result in assay [6], in assay [9], in [19], in [10] and in [11] was “inactive” each time.
`CSSC`: the Potency result in assay [12], in [13], in assay [2], in [3], in assay [5] and in assay [9] was “inactive” each time. In addition, the Potency entry in assay [10] and in [11] was “inactive” throughout.
Consider `Nc1c(Cl)c(Cl)c(Cl)c(Cl)c1Cl`, for which the Potency result (in assay [12]; in assay [13]; in assay [2]; in assay [3]; with Aromatase (Homo sapiens); in assay [5]) was “inactive” each time. In addition, the Potency entry in assay [19] and in assay [11] was “inactive” in each case. In addition, the Potency in assay [18] is 50.5 µM (active).
With `COC(=O)C(C)N(C(=O)c1ccco1)c1c(C)cccc1C` (stereo not given), the Potency result in [12], in [13], in [14], in assay [2], in [15] and in [16] was “inactive” in each case. Also, the Potency entry (in [3]; with Aromatase (Homo sapiens); in assay [4]; in [18]; in assay [5]; in [6]) was “inactive” in each case. The Potency result in [8], in assay [9], in assay [19] and in assay [10] was “inactive” in each case.
Turning to `CSC1=N[C@@](C)(c2ccccc2)C(=O)N1Nc1ccccc1`, the Potency in assay [12] is 6.86 µM (active). Besides, the Potency entry in assay [13], in assay [2], in assay [4], in assay [18], in assay [5] and in [19] was “inactive” in each case. Further, the Potency entry in assay [10] and in assay [11] was “inactive” in each case.
Regarding `Cc1cc(C2CC2)nc(Nc2ccccc2)n1`, the Potency in assay [12] is 54.5 µM (active); in assay [16], 9.69 µM (active); in assay [9], 27.3 µM (active). Further, the Potency entry (in assay [13]; in assay [2]; in assay [15]; with Aromatase (Homo sapiens); in assay [5]; in assay [6]) was “inactive” in each case. Besides, the Potency result in assay [8] and in assay [10] was “inactive” each time.
`CCOP(=O)(Sc1ccccc1)Sc1ccccc1`: the Potency entry in assay [1], in assay [2], in assay [15], in [3], in [4] and in assay [18] was “inactive” throughout. The Potency result in [5], in [8], in assay [19] and in assay [10] was “inactive” throughout. The Potency in assay [7] is 54.9 µM (active).
